# IL1B cytotox = cytotoxicity in IL-1B stimulated HUVEC, primary screen, cytotoxicity control for IL-1B NFkB translocation project, imaging, Hoechst nuclear count, IL-1B stimulus; HUVEC cell count loss; cell count reduction, % at 2 µM; 94,000 tested, 0.41% active;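 active means cell count reduction more than 3 SD above the screen-wide mean, cut at about 70% in these data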;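 further: normalized per plate to untreated control cells as the no-loss baseline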
# JNK3 inh = JNK3 kinase activity inhibitors, primary screen, biochemical, human, purified enzyme. Mitogen-activated protein kinase 10 (Homo sapiens), P53779. HTS. inhibition, % at 8 µM. 60,000 tested, 0.61% active; in the data active means inhibition above about 17%;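 further: 0% = DMSO and 100% = reference inhibitor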
# Target sequence (P53779 whole entry, looked up): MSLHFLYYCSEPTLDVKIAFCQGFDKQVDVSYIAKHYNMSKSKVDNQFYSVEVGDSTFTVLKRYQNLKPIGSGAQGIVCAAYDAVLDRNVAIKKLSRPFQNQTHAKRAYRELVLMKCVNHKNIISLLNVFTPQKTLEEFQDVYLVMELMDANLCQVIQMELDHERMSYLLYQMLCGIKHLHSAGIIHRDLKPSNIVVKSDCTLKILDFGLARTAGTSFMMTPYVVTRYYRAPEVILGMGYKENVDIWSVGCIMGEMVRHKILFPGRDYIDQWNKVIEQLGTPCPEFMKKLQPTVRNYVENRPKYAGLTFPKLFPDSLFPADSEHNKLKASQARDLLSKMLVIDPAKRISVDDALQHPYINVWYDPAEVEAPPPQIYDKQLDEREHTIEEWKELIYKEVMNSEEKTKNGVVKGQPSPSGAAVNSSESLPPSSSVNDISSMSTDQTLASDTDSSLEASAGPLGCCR
# NFkB transloc pot = enhancers of NFkB p65 translocation in HUVEC – imaging, IL-1B stimulus, high-content imaging, primary screen; HUVEC IL-1B NFkB p65 nuclear translocation imaging; AID 819, 2007; 94,000 tested, 0.3% active; activation, % at 2 µM;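 active means activation above 40%, about the mean plus 3 SD, also judged a hit on visual image review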;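 further: percent activation is computed from the nuclear over cytoplasmic p65 intensity ratio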
# NFkB transloc inh = inhibitors of IL-1B driven NFkB p65 nuclear import, primary screen, imaging, HUVEC, IL-1B stimulus, high-content imaging. HUVEC IL-1B NFkB p65 nuclear translocation imaging. inhibition, % at 2 µM. 94,000 tested, 0.43% active. AID 796, 2007;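 active means inhibition above about 30% together with a positive call from visual inspection of the well image, limit read from the data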;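 further: nuclear over cytoplasmic p65 intensity ratio measured by imaging; 0% = IL-1B stimulated DMSO wells and 100% = unstimulated DMSO wells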
# Pyk2 oligo antag = antagonists of Pyk2 self-association, primary screen, Q293 cells, FERM NanoBiT luminescence, HTS. 99,000 tested, 0.83% active. active compounds read low. z-score (the deposit names both 25 µM and 10 µM). Protein-tyrosine kinase 2-beta (Homo sapiens), Q14289;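 active means Z-score of -3 or lower, scaled per plate to the spread of control and sample wells; inactive means z-score above -3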;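 further: negative z-score means lost luminescence so less FERM oligomerization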
# FAK inh = FAK kinase inhibitors, primary screen, biochemical; Focal adhesion kinase 1 (Homo sapiens), Q05397; inhibition, %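 (tested at 7 µM)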; biochemical FAK kinase activity assay; 97,000 tested, 0.84% active; AID 727, 2007; in the data active means inhibition above about 19%;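 further: 0% = DMSO and 100% = reference compound high control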
# * marks the source's active call; other numbers are inactive results; / = not tested or not shown. Only some compounds are listed: those with a hit (about 2.4% of all), similar ones and a draw of the others.
SMILES,IL1B cytotox,JNK3 inh,NFkB transloc pot,NFkB transloc inh,Pyk2 oligo antag,FAK inh
CCN(CC)S(=O)(=O)c1cc(C(=O)Oc2ccccc2OC)ccc1OC,-4.6,4.9,4.3,-4.3,-1.95,-3.4
Cc1ccc(S(=O)(=O)Cn2nnnc2C(c2ccccc2)N2CCN(c3ncccn3)CC2)cc1 (centres undefined),-4.5,-3.5,4.2,-4.2,-0.3,2.3
O=C(NCC(c1ccco1)N1CCN(c2ccc(F)cc2)CC1)OCc1ccccc1 (centres undefined),/,/,/,/,-3.03*,/
O=C(NCC(c1cccnc1)N1CCN(c2ccccc2)CC1)OCc1ccccc1 (centres undefined),-12.1,1.7,4.2,-4.2,-1.38,0.9
CCc1c(C)nc(/N=C(/NC(=O)c2ccccc2)Nc2ccccc2OC)[nH]c1=O,-0.8,-0.6,-54.8,54.8*,/,-0.4
O=C(NCc1cccnc1)c1cccc2c1C(=O)N(C1CCCCC1)C2,/,25.5*,/,/,-0.78,/
CCc1nc(Nc2ccc3c(c2)OCCO3)c2oc3ccccc3c2n1,0.8,/,-6.4,6.4,-3.35*,0.1
CCNc1ccc2noc3c2c1C(=O)c1ccccc1-3,-39.8,/,24.8,-24.8,-2.14,48.6*
COc1cccc(C(=O)N(Cc2ccc3c(c2)OCO3)Cc2nc3ccccc3c(=O)[nH]2)c1,4.2,-9.9,6.5,-6.5,-3.44*,4.0
COc1ccccc1CN(Cc1nc2ccccc2c(=O)[nH]1)C(=O)Nc1cccc(C)c1,12.7,/,9.1,-9.1,-0.63,-1.4
CC1CCc2c(C(=O)Oc3cccc(-n4cnnn4)c3)csc2C1 (centres undefined),-18.8,/,19.0,-19.0,0.63,0.4
Cc1ccc2nc(N/N=C\c3ccc([N+](=O)[O-])o3)nc(-c3ccccc3)c2c1,6.1,/,0.1,-0.1,-3.96*,16.3
CC(C)COC(=O)n1c(=O)oc2cc(S(=O)(=O)N3CCCCC3)ccc21,16.1,4.0,0.9,-0.9,-3.45*,3.1
Cc1cccc(NS(=O)(=O)c2cc(C(=O)OCC(=O)Nc3cc(C)on3)ccc2C)c1,-21.3,/,15.4,-15.4,-3.35*,8.3
CC1(C)CC(=O)C(C=NCCN2CCN(C(=S)Nc3ccc(F)cc3)CC2)=C(O)C1,/,/,/,/,1.49,-2.7
COc1ccccc1NS(=O)(=O)c1cccc(C(=O)OCC(=O)Nc2cc(C)on2)c1,6.1,/,4.1,-4.1,-0.65,-1.7
COC(=O)c1ccc(Oc2nc(C)cc(Oc3ccccc3)n2)cc1,89.5*,-3.6,26.9,-26.9,-0.62,0.4
CCCc1cc2c(=O)c(-c3ccc4c(c3)OCCO4)coc2cc1OC(=O)c1ccco1,-11.2,/,-10.0,10.0,-3.03*,-0.3
FC(F)(F)c1cc(-c2ccccc2)nc(NCc2cccnc2)n1,-6.1,/,-7.0,7.0,-3.4*,9.6
COc1ccccc1NC(=O)CNC(=O)c1ccccc1,-12.3,-2.1,0.5,-0.5,0.28,-2.4
Cn1c(C(O)c2ccc3c(c2)OCO3)nc2ccccc21 (centres undefined),84.0*,3.0,-98.1,98.1*,1.22,0.7
CCOC(=O)C1=C(CC)Nc2ccccc2N=C1NC(=O)Nc1ccc(Cl)c(Cl)c1,-7.4,/,5.9,-5.9,-4.11*,2.3
CCOC(=O)c1sc(NC(=O)c2cc(-c3ccccc3C)nc3ccccc23)c(C#N)c1C,12.5,/,1.2,-1.2,-3.69*,-5.0
CC1(C)CC(=O)c2c(nn(-c3ccccc3)c2N)C1,0.0,2.6,15.2,-15.2,-0.65,9.4
COc1ccc(Oc2cc(C(F)(F)F)cnc2C(N)=O)cc1,-9.1,/,-5.6,5.3,0.65,-2.6
SMILES,IL1B cytotox,JNK3 inh,NFkB transloc pot,NFkB transloc inh,Pyk2 oligo antag,FAK inh
Cc1ccc(C)c(S(=O)(=O)Nc2ccccc2C(=O)Nc2cc(C)on2)c1,/,/,/,/,-2.33,/
COc1ccc2[nH]cc(C(=O)CN3CCN(C/C=C/c4ccccc4)CC3)c2c1,4.4,-2.5,-36.3,36.3*,/,-1.2
O=S(=O)(c1ccc(Cl)cc1)N1c2ccccc2Oc2nc3ccccc3nc21,86.3*,/,-97.3,97.3*,-2.09,3.7
O=C(Cn1c(NCCO)nc2ccccc21)c1ccc(Cl)cc1,-7.8,1.4,0.7,-0.7,0.24,9.4
CCOC(=O)c1ccc(N2C(=O)c3n[nH]c(C)c3C2c2ccc(O)cc2)cc1 (centres undefined),-2.3,7.1,17.1,-17.1,-2.69,-8.1
CCOC(=O)c1ccc(N2C(=O)c3n[nH]c(C)c3C2c2ccccc2)cc1 (centres undefined),-4.0,-1.4,8.0,-8.0,-3.06*,-10.0
O=C(Nc1ccc(N2CCN(Cc3ccccc3)CC2)cc1)c1cccnc1,-6.4,1.3,5.7,-5.7,1.14,2.1
C=CCn1c(=O)/c(=C/c2ccc(O)cc2)s/c1=C(/C#N)c1nnc2n1CCCCC2,-31.8,-3.0,7.2,-7.2,-3.07*,0.3
CCOc1ccc2noc3c2c1C(=O)c1ccccc1-3,1.9,4.5,3.8,-1.7,-1.01,15.6
CCOC(=O)c1cc2sccc2n1CC(=O)Nc1ccc2c(c1)OCCO2,-36.4,4.3,5.1,-5.1,-3.93*,-2.3
C=CCn1c(SCC(=O)Nc2sccc2C(N)=O)nc2sc(CC)cc2c1=O,-9.5,/,8.6,-8.6,-3.45*,3.0
c1coc(CNc2nc3nonc3nc2NCc2ccco2)c1,-47.9,-5.7,-51.5,51.5*,0.51,-0.6
FC(F)(F)c1cc(-c2ccco2)nc(NCc2cccnc2)n1,-18.5,/,15.6,-15.6,0.06,5.2
O=C(CNC(=O)c1ccc(Br)o1)Nc1cccc(-c2cnc3ccccc3n2)c1,-11.9,19.7*,6.4,-6.4,-1.36,12.8
CC1=NNC(=O)/C1=C\c1cn(-c2ccccc2)nc1-c1ccc(Cl)cc1,25.0,/,-70.6,70.6*,-2.44,-2.5
COc1ccccc1-n1c(CNC(=O)c2ccco2)nnc1SCC(=O)Nc1nccs1,-14.6,0.3,-8.5,8.5,/,-0.5
COc1ccc(C(c2nnnn2Cc2ccccc2)N2CCN(c3nc4ccccc4s3)CC2)cc1 (centres undefined),/,-1.7,/,/,-4.09*,/
CCCC(c1nnnn1Cc1cccs1)N1CCN(c2nc3ccccc3s2)CC1 (centres undefined),-17.3,-5.3,-0.2,0.2,-3.49*,-2.7
CC(C)(C)NC(=O)COC(=O)c1cc(S(=O)(=O)N2CCCCC2)ccc1N1CCOCC1,10.2,/,6.4,-6.4,1.51,-0.1
Cc1ccc(S(=O)(=O)CCSc2nc(C)cc(C(F)(F)F)c2C#N)cc1,-18.6,/,21.4,-21.4,-0.59,1.5
COc1ccc([N+](=O)[O-])cc1C1NN=C(c2ccccc2O)S1 (centres undefined),3.7,/,-33.0,33.0*,0.88,12.1
CCc1nnc(NC(=O)c2cccnc2)s1,7.9,/,147.3*,-147.3,-0.11,0.1
O=C(NCC(c1cccnc1)N1CCN(c2ccccc2F)CC1)OCc1ccccc1 (centres undefined),-14.6,/,17.6,-17.6,-3.15*,-2.3
COc1cccc(OC)c1C(=O)N1CCN(S(=O)(=O)c2ccc(C)cc2)CC1,8.8,-2.0,-32.3,32.3*,0.55,1.4

# Bioassay records: PubChem, several laboratories
